Assay results as given in PubChem BioAssay (EPA / NIEHS).
Active and inactive are the calls of the source. How the source made its calls: active means hit-call score of the fitted dose curve at least 0.9, where 1 is the maximum; inactive means score below 0.9.

The compounds below were run on Interferon-gamma inducible Protein 10 (IP10), CXCL10 (gene 3627) (assay: BSK_hDFCGF_IP10: BioMAP Diversity Plus: hDFCGF Assay for Interferon-gamma inducible Protein 10 (IP10) Biomarker Activity (AID 2283053)). Conditions: primary human foreskin fibroblasts; actives raise or lower the signal.
Outline: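 ELISA read-out of IP-10 (CXCL10) from primary human skin fibroblasts, 24 h after compound addition. Gain or loss of signal versus DMSO baseline, bidirectional curve fitting.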

| Compound | AC50 | outcome |
| --- | --- | --- |
| Cc1nccn1-c1ccc(Sc2cccc(C3(C(N)=O)CCOCC3)c2)cc1 | 10.2 µM (active) |  |
| CCCc1ccccc1 |  | inactive |
| C[C@@H](Oc1ccc(CNC(=O)c2cccnc2Oc2ccc3c(c2)OCO3)c(F)c1)C(=O)O |  | inactive |
| Cc1ncc([C@@H](CCCCCCc2ccc3c(n2)NCCC3)CC(=O)O)cn1 |  | inactive |
| NNC(=O)c1ccncc1 |  | inactive |
| OC(CCl)CCl |  | inactive |
| OCCC(F)(F)C(F)(F)C(F)(F)C(F)(F)F |  | inactive |

These compounds were tested on Urokinase-type plasminogen activator receptor (uPAR), PLAUR (gene 5329) (assay: BSK_CASM3C_uPAR: BioMAP Diversity Plus: CASM3C Assay for Urokinase-type plasminogen activator receptor (uPAR) Biomarker Activity (AID 2283054;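 further: cell-surface uPAR protein level quantified by ELISA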)). Conditions: primary human coronary artery smooth muscle cells; actives raise or lower the signal.

| Compound | outcome | AC50 |
| --- | --- | --- |
| Cn1cc[nH]c1=S | inactive |  |
| CC(C)CC(C)O (stereo not drawn) | inactive |  |
| O=C1CN(N=Cc2ccc([N+](=O)[O-])o2)C(=O)N1 | inactive |  |
| OCc1ccccc1 | inactive |  |
| NC(=O)N(O)[C@@H]1COc2cc(OCc3ccccc3)ccc21 | inactive |  |
| C=CCc1cc(S(=O)(=O)c2ccc(O)c(CC=C)c2)ccc1O |  | 21.7 µM (active) |
| CC(C)C(=O)Nc1ccc([N+](=O)[O-])c(C(F)(F)F)c1 | inactive |  |
| CCn1nc(C)c2c1C(=O)NCC(c1ccc(O)cc1)=N2 |  | 8.18 µM (active) |
| COc1cc2c(c(OC)c1OC)-c1ccc(OC)c(=O)cc1[C@@H](NC(C)=O)CC2 | inactive |  |
| CNC(C)=O | inactive |  |
| CCOC(N)=O | inactive |  |
| FC(F)=C(F)C(F)(F)C(F)(F)C(F)(F)C(F)(F)C(F)(F)C(F)(F)F | inactive |  |
| c1ccc2cc3ccccc3cc2c1 | inactive |  |
| CCCCOC(=O)c1ccccc1 | inactive |  |
| O=C(Cl)C(F)(F)C(F)(F)C(F)(F)C(=O)Cl | inactive |  |
| Cn1c(=O)c2[nH]cnc2n(C)c1=O | inactive |  |
| CCCOc1ccc(S(=O)(=O)N2CCN(CC)CC2)cc1-c1nc2c(CC)n(Cc3ccccn3)nc2c(=O)[nH]1 | inactive |  |
| CC(C)CCCCCCOC(=O)C1CCCCC1C(=O)OCCCCCCC(C)C (stereo not drawn) | inactive |  |
| COS(C)(=O)=O | inactive |  |
| O=C(O)[C@H](O)[C@@H](O)C(=O)O | inactive |  |
| Cc1nccn1-c1ccc(Sc2cccc(C3(C(N)=O)CCOCC3)c2)cc1 | inactive |  |
| CCCc1ccccc1 | inactive |  |
| C[C@@H](Oc1ccc(CNC(=O)c2cccnc2Oc2ccc3c(c2)OCO3)c(F)c1)C(=O)O | inactive |  |
| Cc1ncc([C@@H](CCCCCCc2ccc3c(n2)NCCC3)CC(=O)O)cn1 |  | 0.148 µM (active) |
| NNC(=O)c1ccncc1 | inactive |  |
| OC(CCl)CCl | inactive |  |
| OCCC(F)(F)C(F)(F)C(F)(F)C(F)(F)F | inactive |  |

The compounds below were run on Vascular cell adhesion molecule 1 (VCAM1), VCAM1 (gene 7412) (assay: BSK_CASM3C_VCAM1: BioMAP Diversity Plus: CASM3C Assay for Vascular cell adhesion molecule 1 (VCAM1) Biomarker Activity (AID 2283055;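 further: VCAM-1 protein level quantified by ELISA on the cells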)). Conditions: primary human coronary artery smooth muscle cells; actives raise or lower the signal.

| Compound | outcome | AC50 |
| --- | --- | --- |
| Cn1cc[nH]c1=S | inactive |  |
| CC(C)CC(C)O (stereo not drawn) | inactive |  |
| O=C1CN(N=Cc2ccc([N+](=O)[O-])o2)C(=O)N1 | inactive |  |
| OCc1ccccc1 | inactive |  |
| NC(=O)N(O)[C@@H]1COc2cc(OCc3ccccc3)ccc21 |  | 10.2 µM (active) |
| C=CCc1cc(S(=O)(=O)c2ccc(O)c(CC=C)c2)ccc1O |  | 35.7 µM (active) |
| CC(C)C(=O)Nc1ccc([N+](=O)[O-])c(C(F)(F)F)c1 | inactive |  |
| CCn1nc(C)c2c1C(=O)NCC(c1ccc(O)cc1)=N2 | inactive |  |
| COc1cc2c(c(OC)c1OC)-c1ccc(OC)c(=O)cc1[C@@H](NC(C)=O)CC2 |  | 0.579 µM (active) |
| CNC(C)=O | inactive |  |
| CCOC(N)=O | inactive |  |
| FC(F)=C(F)C(F)(F)C(F)(F)C(F)(F)C(F)(F)C(F)(F)C(F)(F)F | inactive |  |
| c1ccc2cc3ccccc3cc2c1 | inactive |  |
| CCCCOC(=O)c1ccccc1 | inactive |  |
| O=C(Cl)C(F)(F)C(F)(F)C(F)(F)C(=O)Cl | inactive |  |
| Cn1c(=O)c2[nH]cnc2n(C)c1=O | inactive |  |
| CCCOc1ccc(S(=O)(=O)N2CCN(CC)CC2)cc1-c1nc2c(CC)n(Cc3ccccn3)nc2c(=O)[nH]1 | inactive |  |
| CC(C)CCCCCCOC(=O)C1CCCCC1C(=O)OCCCCCCC(C)C (stereo not drawn) | inactive |  |
| COS(C)(=O)=O | inactive |  |
| O=C(O)[C@H](O)[C@@H](O)C(=O)O | inactive |  |
| Cc1nccn1-c1ccc(Sc2cccc(C3(C(N)=O)CCOCC3)c2)cc1 |  | 14.9 µM (active) |
| CCCc1ccccc1 | inactive |  |
| C[C@@H](Oc1ccc(CNC(=O)c2cccnc2Oc2ccc3c(c2)OCO3)c(F)c1)C(=O)O | inactive |  |
| Cc1ncc([C@@H](CCCCCCc2ccc3c(n2)NCCC3)CC(=O)O)cn1 | inactive |  |
| NNC(=O)c1ccncc1 | inactive |  |
| OC(CCl)CCl | inactive |  |
| OCCC(F)(F)C(F)(F)C(F)(F)C(F)(F)F | inactive |  |

The compounds below were run on Collagen III, COL3A1 (gene 1281) (assay: BSK_hDFCGF_CollagenIII: BioMAP Diversity Plus: hDFCGF Assay for Collagen III Biomarker Activity (AID 2283056)). Conditions: primary human foreskin fibroblasts; actives raise or lower the signal.
Outline: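 Human foreskin fibroblast primary cultures sampled 24 h after dosing; Collagen III quantified by ELISA. Signal fitted bidirectionally against DMSO baseline.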

| Compound | outcome | AC50 |
| --- | --- | --- |
| Cn1cc[nH]c1=S | inactive |  |
| CC(C)CC(C)O (stereo not drawn) | inactive |  |
| O=C1CN(N=Cc2ccc([N+](=O)[O-])o2)C(=O)N1 | inactive |  |
| OCc1ccccc1 | inactive |  |
| NC(=O)N(O)[C@@H]1COc2cc(OCc3ccccc3)ccc21 | inactive |  |
| C=CCc1cc(S(=O)(=O)c2ccc(O)c(CC=C)c2)ccc1O |  | 6.52 µM (active) |
| CC(C)C(=O)Nc1ccc([N+](=O)[O-])c(C(F)(F)F)c1 |  | 31.7 µM (active) |
| CCn1nc(C)c2c1C(=O)NCC(c1ccc(O)cc1)=N2 | inactive |  |
| COc1cc2c(c(OC)c1OC)-c1ccc(OC)c(=O)cc1[C@@H](NC(C)=O)CC2 | inactive |  |
| CNC(C)=O | inactive |  |
| CCOC(N)=O | inactive |  |
| FC(F)=C(F)C(F)(F)C(F)(F)C(F)(F)C(F)(F)C(F)(F)C(F)(F)F | inactive |  |
| c1ccc2cc3ccccc3cc2c1 | inactive |  |
| CCCCOC(=O)c1ccccc1 | inactive |  |
| O=C(Cl)C(F)(F)C(F)(F)C(F)(F)C(=O)Cl | inactive |  |
| Cn1c(=O)c2[nH]cnc2n(C)c1=O | inactive |  |
| CCCOc1ccc(S(=O)(=O)N2CCN(CC)CC2)cc1-c1nc2c(CC)n(Cc3ccccn3)nc2c(=O)[nH]1 | inactive |  |
| CC(C)CCCCCCOC(=O)C1CCCCC1C(=O)OCCCCCCC(C)C (stereo not drawn) | inactive |  |
| COS(C)(=O)=O | inactive |  |
| O=C(O)[C@H](O)[C@@H](O)C(=O)O | inactive |  |
| Cc1nccn1-c1ccc(Sc2cccc(C3(C(N)=O)CCOCC3)c2)cc1 | inactive |  |
| CCCc1ccccc1 | inactive |  |
| C[C@@H](Oc1ccc(CNC(=O)c2cccnc2Oc2ccc3c(c2)OCO3)c(F)c1)C(=O)O | inactive |  |
| Cc1ncc([C@@H](CCCCCCc2ccc3c(n2)NCCC3)CC(=O)O)cn1 | inactive |  |
| NNC(=O)c1ccncc1 | inactive |  |
| OC(CCl)CCl | inactive |  |
| OCCC(F)(F)C(F)(F)C(F)(F)C(F)(F)F | inactive |  |
